Screening results as filed in PubChem BioAssay.
Compounds with a hit are over-represented: about 5.3% of the library has one in this group of screens.
Six1-Eya2 inh – blocks human Six1 binding to Eya2 | AlphaScreen GST-Six1/His-Eya2 binding, biochemical; stronger effect = lower value | activity change, % (no concentration beside the values) | actives 0.56% (n = 360,000) | AID 651725; in the data active = activity change below about -65%; inconclusive = mostly about -30% to -63%
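AlphaScreen luminescence read after one hour at 37 °C in darkness. Pin-transferred compounds met GST-Six1 and His-Eya2 protein (5X stock 250 nM/500 nM) plus glutathione donor and Ni-chelate acceptor beads (5X, 50 ug/mL).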
JMJD2A Tudor inh – blocks the human JMJD2A Tudor domain. actives 4.4% (n = 390,000). O75164. Potency, µM (highest dose often 114 µM), usual class: inhibitors. AlphaScreen JMJD2A-Tudor / H3K4me3 peptide binding; also: nearly all actives have a fitted effect of over 50% in size
BAZ2B block – BAZ2B (human) inhibition | Q9UIF8 | AlphaScreen BAZ2B-H3K14Ac peptide displacement | Potency, µM (top dose mostly 114 µM), actives largely listed as inhibitors | actives 4.4% (n = 360,000) | AID 504333; also: nearly all actives have a fitted effect of over 60% in size
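Protein-peptide AlphaScreen: BAZ2B 50 nM, b-H3K14Ac 50 nM, 1x PBS pH 7.4 + 0.01% Tween-20. Preincubation 30 min RT; cpd 30 min RT (top 110 uM); beads 20 min RT, light-protected.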
HP1b chromo inh – inhibitors of HP1-beta chromodomain binding to methylated histone tails. P83916. AlphaScreen HP1-beta / biotin-H3K9me3 peptide binding. Potency, µM (series often up to 114 µM), actives largely listed as inhibitors. actives 0.56% (n = 390,000); also: nearly all actives have a fitted effect of over 70% in size
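HP1-beta protein (50 nM final) preincubated 30 min at room temperature with biotinylated H3(1-18)K9me3 peptide (50 nM) in PBS pH 7.4, 0.01% Tween-20, then compound added for 30 min. AlphaScreen streptavidin donor/nickel chelate acceptor beads (10 ug/mL final), 30 min dark, luminescence read.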
TDP1 block – blocks human tyrosyl-DNA phosphodiesterase 1; actives 0.28% (n = 350,000); Q9NUW8; Potency, µM (doses to about 130 µM), actives largely listed as inhibitors; AID 485290; recombinant TDP1, AlphaScreen DNA substrate cleavage; also: nearly all actives have a fitted effect of over 40% in size
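Enzyme-compound mixtures sat 15 min at room temperature, followed by a 5 min reaction with 15 nM final substrate and 10 min with AlphaScreen beads. Recombinant human Tdp1 was used at 1 nM final.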
CtBP-E1A inh – inhibitors of CtBP/E1A interaction. AlphaScreen GST-E1A/His-CtBP binding, 1536-well; stronger effect = lower value. activity change, % (concentration not given with the values). actives 0.49% (n = 340,000). AID 651724; in the data active = activity change below about -65%; inconclusive = mostly about -30% to -63%
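GST-E1A and His-tagged CtBP (125 nM each as 5X stock) were preincubated with pin-transferred compound for 2 h at 37 °C in the dark, then glutathione donor and nickel acceptor beads were added for 1 h before AlphaScreen reading.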
Hits are given with their value; . = inactive; ? = inconclusive; / = no result shown; [ ] = remark or other dose. Unless noted, calls follow the shape of the dose curve; as a rule, active = well fitted inhibition curve with a large enough effect; inconclusive = small, poorly fitted or top-dose-only effect; inactive = no such curve, though single readings can be large or run the other way.

SMILES | Six1-Eya2 inh | JMJD2A Tudor inh | BAZ2B block | HP1b chromo inh | TDP1 block | CtBP-E1A inh
COc1ccc(-n2nc(C(=O)Nc3cc(OC)c(OC)c(OC)c3)c(=O)n(C)c2=O)cc1 | / | . | . | . | . | /
COc1ccc(OC)c(CNC(=O)c2ccc(N3Cc4ccccc4Oc4ncccc43)s2)c1 | / | . | . | . | . | /
CN(C)S(=O)(=O)c1cccc(C(=O)N(Cc2ccc(F)cc2)Cc2ccco2)c1 | . | . | . | . | . | .
CC(C)(C)C(=O)N1CCc2cc(-c3csc(N)n3)ccc21 | . | . | 50.1µM | . | . | .
c1coc(-c2nc3ccccn3c2Nc2ccc3c(c2)OCCO3)c1 | / | 56.2µM | 44.7µM | ? | . | /
COc1cc2c(c(OC)c1OC)-c1ccc(OC)c(=O)cc1[C@@H](NC=O)CC2 | / | / | / | / | . | /
COc1cc(CNc2ccc3c(c2)CCC3)cc(OC)c1O | . | 3.98µM | 39.8µM | 31.6µM | . | .
Cc1nc2sccn2c(=O)c1S(=O)(=O)Nc1cc(C(F)(F)F)ccc1Cl | / | . | . | . | . | /
CCCCN1C(=O)/C(=C2\SC(N3CCCCC3)=NC2=O)c2ccccc21 | ? | 56µM | . | 16µM | . | ?
Fc1ccc(CNc2ncnc3onc(-c4ccc(F)cc4)c23)cc1 | / | . | . | . | . | /
Cc1cc([N+](=O)[O-])cc2c1NC(c1ccccn1)C1CC=CC21 (stereo not drawn) | . | 50.1µM | . | . | . | .
CSc1ccccc1NC(=S)N/N=C/c1cccn1Cc1ccc(F)cc1 | ? | 35.5µM | 28.2µM | . | . | .
COc1ccc(C2(N3CCN(c4cc(C)ccc4C)CC3)C(=O)c3ccccc3C2=O)cc1 | / | ? | ? | . | .[12.3 µM] | /
O=C(CN1CCSCC1)N/N=C/c1ccccc1F | . | 3.2µM | 50µM | ? | . | .
N=C1C(c2ccccc2)=C(O)CN1c1cccc(S(=O)(=O)N2CCOCC2)c1 | . | 20µM | . | . | / | .
O=C(NNS(=O)(=O)c1ccc([N+](=O)[O-])cc1)c1ccncc1 | . | . | . | . | . | .
CCOC(=O)c1cc2c(ccn2C)n1CC(=O)N(Cc1ccccc1)c1ccccc1 | . | 25.1µM | 31.6µM | . | . | ?
CCOc1ccc(CNC(=O)Cn2cc3c(n2)-c2c(oc(C(=O)N4CCOCC4)c2C)CC3)cc1 | / | 56.2µM | ? | . | . | /
COc1ccc(NC(=O)c2ccc(Cn3cc(Cl)cn3)cc2)cc1 | . | . | . | . | . | .
CC1CCc2nc3ncn(Cc4ccc(Cl)cc4)c(=O)c3cc2C1 (stereo not drawn) | / | . | . | . | . | /
c1ccc(Nc2nnc(SCc3cccc4ccccc34)s2)cc1 | . | . | . | . | . | .
CCCCOc1ccc(CN2CCC(O)CC2)cc1 | . | 2.8µM | ? | . | . | .
O=c1cc(CO)oc(CN2CCN(c3cccc(C(F)(F)F)c3)CC2)c1O | . | . | ? | . | . | .
CCC(c1nnnn1CCOC)N1CCN(C(=O)c2ccco2)CC1 (stereo not drawn) | . | ? | 50.1µM | . | . | .
COc1cccc(C(=O)N2CCN(C(=O)Cc3ccccc3)CC2)c1 | . | . | . | . | . | .
SMILES | Six1-Eya2 inh | JMJD2A Tudor inh | BAZ2B block | HP1b chromo inh | TDP1 block | CtBP-E1A inh
CCn1cc2nc(SCc3cc(C)ccc3C)n(Cc3ccc(C)cc3)c(=O)c2n1 | / | . | . | . | . | /
COc1ccc(C(=O)NCCSc2c(C)[nH]c3ccccc23)cc1 | / | . | 71µM | . | . | /
COc1cccc2c(=O)cc(C)n(CC(=O)Nc3ccc(C)c(C)c3)c12 | -94 | . | . | . | . | -70
Cc1ccc(-c2nc3cnccn3c2Nc2ccc(C(C)C)cc2)o1 | / | 44.7µM | / | ? | . | /
O=C(N/N=C/c1sc2ccccc2c1O)c1cccc2ccccc12 | ? | 79µM | 45µM | . | . | ?
CC(=O)n1c(Cl)c(NC(=O)CCl)c2ccccc21 | . | . | 44.7µM | . | . | .
CCOc1ccc(S(=O)(=O)NCC(c2ccco2)S(=O)(=O)c2ccc(C)cc2)cc1 (stereo not drawn) | / | . | . | . | . | /
N#C/C(=C\c1cc(Cl)c(OCc2ccc(Cl)cc2)c(Cl)c1)C(N)=O | / | / | . | / | / | /
